Measured values published in PubChem BioAssay AID1671193 (National Center for Advancing Translational Sciences (NCATS), 2021).
In all, about 150,000 compounds went through this assay and about 180 (0.12%) were called active. Another 6% or so got no clear call; they are omitted. The call rests on the fitted dose curve; in most records, active means well fitted cell-killing curve with a large enough effect; inconclusive means small, poorly fitted or top-dose-only effect, or effect the other way; inactive means flat fitted curve, though single readings scatter. What follows is part of a selection rich in actives, with near analogues and random picks from the rest.

Assay: GF-AFC viability counterscreen for inhibitors of alpha-synuclein gene (SNCA) expression; further: nearly all actives have a fitted effect of over 30% in size
Conditions: HEK-293-SNCA-luc viability, GF-AFC fluorescence, 24 h; series mostly up to 57.1 µM; activity change, negative = cytotoxicity: at the top concentration
Source text: Assay Submitter (PI): Daniel R. Scoles Ph.D.
Department of Neurology, University of Utah, Salt Lake City, Utah
Accumulation of alpha-synuclein is a main underlying pathological feature of Parkinson's disease (PD) and alpha-synucleinopathies, for which lowering expression of the alpha-synuclein gene (SNCA) is a potential therapeutic avenue. Using a cell-based luciferase reporter of SNCA expression we performed a quantitative high throughput screen (qHTS) of 155,885 compounds in dose response. The screening assay was generated using genome editing to insert the luciferase gene downstream and in frame of the SNCA gene in HEK-293 cells (1). A viability counterscreen using GF-AFC was used to eliminate cytotoxic and false positive compounds. After in silico analysis (clustering, removal of frequent hitter nuisance chemotypes), inhibitor compounds from the primary screen were selected for follow up and re-tested at 11-doses in the SNCA-luc cells (luciferase and GF-AFC confirmation), and in CMV-luc expressing cell line to flag general transcriptional repressors.
Described herein are the results of the GF-AFC viability counterscreen for SNCA inhibitors; inactivity (no decrease in fluorescence signal, not cytotoxic) is the desired output for this assay.
1. Dansithong, W., Paul, S., Scoles, D. R., Pulst, S. M., and Huynh, D. P. (2015) Generation of SNCA Cell Models Using Zinc Finger Nuclease (ZFN) Technology for Efficient High-Throughput Drug Screening. PLoS ONE 10, e0136930.
SEQUENCE No. (e.g., 1, 2, 3, etc.); […] (e.g., Cells, Incubation, Reagent, etc.); VALUE; DESCRIPTION
1; Cells; 4 uL; Dispense 1500 HEK-293-SNCA-luc cells/well into Greiner 1536-well white / solid bottom tissue culture treated plate. The plate was covered with metal lids with gas-exchange holes.
2; Incubate; 24 hours; Incubate at 37C, 5% CO2, 95% RH.
3; Compounds; 23 nL; Compounds and controls were transferred via a Kalypsys Pin Tool (Wako USA) equipped with a 1536-slotted pin array. The plate was covered with metal lids with gas-exchange holes.
4; Incubate; 24 hours; Incubate at 37C, 5% CO2, 95% RH.
5; Dispense; 1 uL; Dispense Gly-Phe-7-amino-4-trifluoromethylcoumarin (GF-AFC, prepared at 125 uM in PBS) was added. The plate was covered with metal lids with gas-exchange holes.
6; Incubate; 30 min; Incubate at 37C, 5% CO2.
7; Detector; Fluorescence; Measure fluorescence with ViewLux microplate reader (PerkinElmer) equipped with 405/10 excitation and 540/25 emission filters.
8; Dispense; 3 uL; Dispense ONE-Glo ([…]) lucifase detection reagent was added to each well. Plates were covered with metal lids with gas-exchange holes.
9; Incubate; 15 min; Incubate at room temperature.
10; Detector; Luminescence; Measure luminescence with ViewLux microplate reader (PerkinElmer) equipped with clear filters.
NOTES (numbers refer to sequence above)
1; HEK-293-SNCA-luc were cultured and suspended in phenol-red free DMEM (4.5 g/L glucose, 25 mM HEPES, cat #21063 (Thermo)).
3; Compounds were added to the assay plate in an 11-point intra plate dose response, 1:3 titration in DMSO with a final concentration range of […]. Vehicle-only plates, with DMSO being pin-transferred to every well, were inserted at the beginning of screening runs to confirm expected assay performance. Activity was normalized to wells containing medium only (-100% activity, full inhibition) and SNCA-luc cells treated with DMSO vehicle control (0% activity), contained on the same plate as test samples.
10; Signals were analyzed, and dose-response curves were fit using the Hill equation. Compounds in curve classes -1.1, -1.2, -2.1, -2.2 in the SNCA-luc assay were considered active. Compounds were eliminated from further consideration if also active (curve class -1.1, -1.2, -1.3, -1.4, -2.1, -2.2, -2.3, -2.4) in the GF-AFC cytotoxicity assay.
Potency means the concentration at half of the fitted maximal effect.

SMILES | activity change, negative = cytotoxicity | Potency
CC1=C[C@@H](CNS(C)(=O)=O)[C@H](C(C)C)C[C@H]1Cc1nnc(-c2ccncc2)o1 | -8.43% [at 87.6 µM] (inactive) | –
Cc1nc(N(C)C)ncc1C(=O)NC(C(=O)O)c1c(C)n[nH]c1C (stereo not given) | -18% (inactive) | –
O=C(Nc1ccc(Cl)cc1)NC1CCN(C(=O)c2ccc(-c3cncnc3)cc2)CC1 | 0.645% [at 12.5 µM] (inactive) | –
O=C(c1ccc(F)cc1)N1CCN(c2cc(-c3ccc(F)cc3)[nH]n2)CC1 | 6.86% (inactive) | –
O=C(c1ccon1)N1CC[C@@H]2[C@@H](CCC(=O)N2CC2CCNCC2)C1 | 0.0233% (inactive) | –
CN(C)C[C@@H]1CN(Cc2cccnc2)C[C@H]1NC(=O)Cc1cccc(F)c1 | 17.1% (inactive) | –
COCCN1C(=O)CS(=O)(=O)C12CCN(C(=O)c1ccc(C)s1)CC2 | 20% (inactive) | –
CN(C)C[C@@H]1CN(S(C)(=O)=O)C[C@H]1NC(=O)c1nn(C)c2ccccc12 | -3.91% (inactive) | –
CCc1ccc(NC(=O)Cn2ccn3nc4c(c3c2=O)CCCC4)cc1 | 2.41% (inactive) | –
O=C(c1ccc(C(F)(F)F)cc1)N1CCCC(C(=O)N2CCC(c3nc4ccncc4[nH]3)C2)C1 (stereo not given) | -6.6% (inactive) | –
O=C(NCC1CC1)c1cn(C2CN(C(=O)C3CCOC3)C2)nn1 (stereo not given) | -3.5% (inactive) | –
COC(=O)N1CCC(C(=O)N2CCC3(CC2)CC(=O)Nc2ccccc2O3)CC1 | -2.76% (inactive) | –
COc1ccc(S(=O)(=O)N2CCC3(CCC(=O)N(CC4CC4)CC3)CC2)cc1 | 3.17% (inactive) | –
O=C1[C@H]2CN(Cc3ccccc3F)C[C@H]2C(=O)N1CCN1CCc2ccccc2C1 | 4.45% (inactive) | –
CSc1oc(-c2cccs2)nc1S(=O)(=O)c1ccc(Br)cc1 | 1.94% (inactive) | –
COc1ccccc1-c1cccc(CN2CCCC(C(=O)NCC3CC3)C2)c1 (stereo not given) | -20.7% (inactive) | –
CCCCN(CC#Cc1ccccc1)C(=O)c1cc(=O)n(C)c(=O)n1C | -8.83% (inactive) | –
O=C(CCc1ccccc1)Nc1ccc([C@@H](O)[C@H]2COCC(=O)N2Cc2ccccc2F)cc1 | 1.47% (inactive) | –
CC(NC(=O)c1ccc(OC(F)(F)F)cc1)C(=O)N1CCN(c2ccccn2)CC1 (stereo not given) | 3.19% (inactive) | –
CN(C)c1cccc(-c2cnc(Nc3ccc(N4CCOCC4)cc3)c3c2CCO3)c1 | -24.4% [at 87.6 µM] (inactive) | –
Cc1ccc(S(=O)(=O)N2CCCC(Cn3c(C4CC4)nc4cccnc43)C2)cc1C (stereo not given) | 0.546% (inactive) | –
O[C@@H]1C[C@@H](c2nc(-c3ccc4c(c3)OCO4)no2)N(Cc2ccc(-c3ccccn3)cc2)C1 | 3.7% (inactive) | –
CC1=C[C@@H](CNC2CC2)[C@H](C(C)C)C[C@H]1Cc1nnc(-c2ccc(C)cc2)o1 | – | 35.5 µM (active)
Cc1ccccc1N(C)C1CN(C(=O)OC(C)(C)C)C1 | -2.58% [at 87.6 µM] (inactive) | –
CCOc1ccccc1NC(=O)N1CCCN(C)c2ccccc21 | -9.62% (inactive) | –
